The sample as a whole holds a higher share of the strongest signals than the screen did.
Experiments:
Assay in all cases: glycan array binding signal (z-score within array); higher = stronger binding
Details in all cases: glycan notation: IUPAC condensed, linker removed
[1] = target: Fuc(a1-2)Gal(b1-3)GlcNAc
Method in brief: (§1)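 From the Consortium for Functional Glycomics database, 3228 arrays were curated, keeping only those whose protein sequence was available. Binding is given as a within-array Z-score averaged across arrays sharing a protein sequence and across linkers. Negative Z-scores can be read as non-binding.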

[2] = target: Fuc(a1-2)Gal(b1-3)GlcNAc(b1-2)Man(a1-3)[Fuc(a1-2)Gal(b1-3)GlcNAc(b1-2)Man(a1-6)]Man(b1-4)GlcNAc(b1-4)GlcNAc
Method in brief: as §1

[3] = target: Fuc(a1-2)Gal(b1-3)[Fuc(a1-4)]GlcNAc(b1-3)[Gal(b1-4)GlcNAc(b1-6)]Gal(b1-4)Glc
Method in brief: as §1

[4] = target: Fuc(a1-2)Gal(b1-4)GlcNAc(b1-3)GalNAc
Method in brief: as §1

[5] = target: Fuc(a1-2)[Gal(a1-3)]Gal(b1-4)[Fuc(a1-3)]GlcNAc(b1-3)GalNAc
Method in brief: as §1

[6] = target: Fuc(a1-3)[Gal(b1-4)]GlcNAc6S
Method in brief: as §1

[7] = target: Gal(a1-3)Gal
Method in brief: as §1

[8] = target: Gal(a1-3)Gal(b1-3)GlcNAc(b1-2)Man(a1-3)[Gal(a1-3)Gal(b1-3)GlcNAc(b1-2)Man(a1-6)]Man(b1-4)GlcNAc(b1-4)GlcNAc
Method in brief: as §1

[9] = target: Gal(a1-4)Gal(b1-3)GlcNAc(b1-2)Man(a1-3)[Gal(a1-4)Gal(b1-3)GlcNAc(b1-2)Man(a1-6)]Man(b1-4)GlcNAc(b1-4)GlcNAc
Method in brief: as §1

[10] = target: Gal(b1-3)GlcNAc(a1-3)Gal(b1-4)GlcNAc
Method in brief: as §1

[11] = target: Gal(b1-3)GlcNAc(b1-2)Man(a1-3)[Gal(b1-3)GlcNAc(b1-2)Man(a1-6)]Man(b1-4)GlcNAc(b1-4)[Fuc(a1-6)]GlcNAc
Method in brief: as §1

[12] = target: Gal(b1-3)GlcNAc(b1-3)Gal(b1-4)GlcNAc(b1-3)Gal(b1-4)GlcNAc(b1-2)[Gal(b1-3)GlcNAc(b1-3)Gal(b1-4)GlcNAc(b1-3)Gal(b1-4)GlcNAc(b1-6)]Man(a1-6)[Gal(b1-3)GlcNAc(b1-3)Gal(b1-4)GlcNAc(b1-3)Gal(b1-4)GlcNAc(b1-2)Man(a1-3)]Man(b1-4)GlcNAc(b1-4)[Fuc(a1-6)]GlcNAc
Method in brief: as §1

[13] = target: Gal(b1-3)GlcNAc(b1-6)GalNAc
Method in brief: as §1

[14] = target: Gal(b1-3)[Neu5Ac(a2-6)]GalNAc
Method in brief: as §1

[15] = target: Gal(b1-4)GlcNAc(b1-2)[Gal(b1-4)GlcNAc(b1-6)]Man(a1-6)[GlcNAc(b1-4)][Gal(b1-4)GlcNAc(b1-2)Man(a1-3)]Man(b1-4)GlcNAc(b1-4)GlcNAc
Method in brief: as §1

[16] = target: Gal(b1-4)GlcNAc(b1-3)Gal(b1-4)GlcNAc(b1-3)Gal(b1-4)GlcNAc
Method in brief: as §1

[17] = target: Gal(b1-4)GlcNAc(b1-3)Gal(b1-4)GlcNAc(b1-3)Gal(b1-4)GlcNAc(b1-2)Man(a1-3)[Gal(b1-4)GlcNAc(b1-3)Gal(b1-4)GlcNAc(b1-3)Gal(b1-4)GlcNAc(b1-2)Man(a1-6)]Man(b1-4)GlcNAc(b1-4)GlcNAc
Method in brief: as §1

[18] = target: Gal(b1-4)GlcNAc(b1-3)Gal(b1-4)GlcNAc(b1-3)Gal(b1-4)GlcNAc(b1-2)Man(a1-3)[Gal(b1-4)GlcNAc(b1-3)Gal(b1-4)GlcNAc(b1-3)Gal(b1-4)GlcNAc(b1-2)Man(a1-6)]Man(b1-4)GlcNAc(b1-4)[Fuc(a1-6)]GlcNAc
Method in brief: as §1

[19] = target: Gal(b1-4)GlcNAc(b1-3)Gal(b1-4)GlcNAc(b1-3)Gal(b1-4)GlcNAc(b1-3)Gal(b1-4)GlcNAc(b1-2)Man(a1-3)[Gal(b1-4)GlcNAc(b1-3)Gal(b1-4)GlcNAc(b1-3)Gal(b1-4)GlcNAc(b1-3)Gal(b1-4)GlcNAc(b1-2)Man(a1-6)]Man(b1-4)GlcNAc(b1-4)GlcNAc
Method in brief: as §1

[20] = target: Gal(b1-4)GlcNAc(b1-3)Gal(b1-4)GlcNAc(b1-3)Gal(b1-4)GlcNAc(b1-3)Gal(b1-4)GlcNAc(b1-3)Gal(b1-4)GlcNAc(b1-2)Man(a1-3)[Gal(b1-4)GlcNAc(b1-3)Gal(b1-4)GlcNAc(b1-3)Gal(b1-4)GlcNAc(b1-3)Gal(b1-4)GlcNAc(b1-3)Gal(b1-4)GlcNAc(b1-2)Man(a1-6)]Man(b1-4)GlcNAc(b1-4)[Fuc(a1-6)]GlcNAc
Method in brief: as §1

[21] = target: Gal3S(b1-3)[Fuc(a1-4)]GlcNAc
Method in brief: as §1

[22] = target: GlcA(b1-3)Gal
Method in brief: as §1

[23] = target: GlcNAc(a1-4)Gal(b1-4)GlcNAc
Method in brief: as §1

[24] = target: GlcNAc(b1-3)Gal(b1-4)GlcNAc(b1-3)Gal(b1-4)GlcNAc(b1-3)Gal(b1-4)GlcNAc(b1-3)Gal(b1-4)GlcNAc(b1-2)Man(a1-3)[GlcNAc(b1-3)Gal(b1-4)GlcNAc(b1-3)Gal(b1-4)GlcNAc(b1-3)Gal(b1-4)GlcNAc(b1-3)Gal(b1-4)GlcNAc(b1-2)Man(a1-6)]Man(b1-4)GlcNAc(b1-4)GlcNAc
Method in brief: as §1

[25] = target: Kdn(a2-3)Gal(b1-3)GalNAc
Method in brief: as §1

[26] = target: Man(a1-2)Man(a1-3)[Man(a1-6)]Man(a1-6)[Man(a1-2)Man(a1-3)]Man(b1-4)GlcNAc(b1-4)GlcNAc
Method in brief: as §1

[27] = target: Man(a1-3)[Man(a1-6)]Man(a1-6)[Man(a1-3)]Man(b1-4)GlcNAc(b1-4)GlcNAc
Method in brief: as §1

[28] = target: Neu5Ac(a2-3)Gal(b1-3)[Neu5Ac(a2-6)]GalNAc
Method in brief: as §1

[29] = target: Neu5Ac(a2-3)Gal(b1-4)GlcNAc(b1-2)Man(a1-3)[Neu5Ac(a2-6)Gal(b1-4)GlcNAc(b1-2)Man(a1-6)]Man(b1-4)GlcNAc(b1-4)GlcNAc
Method in brief: as §1

[30] = target: Neu5Ac(a2-3)Gal(b1-4)GlcNAc(b1-3)Gal(b1-4)GlcNAc(b1-3)Gal(b1-4)GlcNAc(b1-2)Man(a1-3)[Neu5Ac(a2-3)Gal(b1-4)GlcNAc(b1-3)Gal(b1-4)GlcNAc(b1-3)Gal(b1-4)GlcNAc(b1-2)Man(a1-6)]GalNAc
Method in brief: as §1

B1: HA-61200 (Pseudomonas aeruginosa), Q02SP8_PSEAB (protein)
chain: MNKCYALVWNVSQGCWNVVSEGSRRRGKPAGAKAAIASVLALLGATALAPAYALPSGGTVVGGSANGEIHLSGGNSLSVNQKVDKLIANWDSFSVAAGERVIFNQPSSSSIALNRVIGTKASDIQGRIDANGQVFLVNPNGVLFGRGAQVNVGGLVASTLDITDAEFNGNSSRYRFTGPSTNGVLNHGGAITAAEGGSIALLGAQVDNRGTVLAQMGGVGLGAGSDLTLNFDGNKLLDIRVDAGVANALASNGGLLKADGGRVLMAARTANALLNTVVNSQGAIEARSLRGKNGRIVLDG
glycan array binding signal (z-score) [1]: -1.2 | glycan array binding signal (z-score) [2]: 4.52 | glycan array binding signal (z-score) [3]: 0.396 | glycan array binding signal (z-score) [4]: -0.278 | glycan array binding signal (z-score) [5]: 1.01 | glycan array binding signal (z-score) [6]: 1.51 | glycan array binding signal (z-score) [7]: -0.38 | glycan array binding signal (z-score) [8]: 5.54 | glycan array binding signal (z-score) [9]: 9.66 | glycan array binding signal (z-score) [10]: -0.012 | glycan array binding signal (z-score) [11]: 5.22 | glycan array binding signal (z-score) [12]: 2.44 | glycan array binding signal (z-score) [13]: 0.257 | glycan array binding signal (z-score) [14]: -0.393 | glycan array binding signal (z-score) [15]: 0.379 | glycan array binding signal (z-score) [16]: -0.492 | glycan array binding signal (z-score) [17]: 3.1 | glycan array binding signal (z-score) [18]: 3.46 | glycan array binding signal (z-score) [19]: 5.18 | glycan array binding signal (z-score) [20]: 2.6 | glycan array binding signal (z-score) [21]: 0.232 | glycan array binding signal (z-score) [22]: -0.781 | glycan array binding signal (z-score) [23]: -0.006 | glycan array binding signal (z-score) [24]: 0.298 | glycan array binding signal (z-score) [25]: -0.393 | glycan array binding signal (z-score) [26]: -0.706 | glycan array binding signal (z-score) [27]: 1.41 | glycan array binding signal (z-score) [28]: -0.092 | glycan array binding signal (z-score) [29]: -0.276 | glycan array binding signal (z-score) [30]: 3.75

From the supplement of paper PMC8728848
